Source: PubChem BioAssay
The list is not random: actives were taken first. Their share in the collection is about 1.1%.
PKA-R2B activ = activators of PKA-R2B holoenzyme, primary screen, biochemical, fluorescence polarization, Cy5-IP20, human; cAMP-dependent protein kinase catalytic subunit beta (Homo sapiens) + cAMP-dependent …; PKA-R2B holoenzyme dissociation; R2B truncated from residue 108, S112A mutant; 0% DMSO only, 100% 113 µM cGMP; activation, % at 11.4 µM; 340,000 tested, 0.079% active; AID 504700, 2011;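 active means activation above a cutoff set at the mean over all compounds plus 3 SD, cut at about 18% in these data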;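 further: higher means more holoenzyme dissociation and a rise in polarization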
Target sequence (P31323 whole entry, looked up, other chains not shown, the tested form may be a part): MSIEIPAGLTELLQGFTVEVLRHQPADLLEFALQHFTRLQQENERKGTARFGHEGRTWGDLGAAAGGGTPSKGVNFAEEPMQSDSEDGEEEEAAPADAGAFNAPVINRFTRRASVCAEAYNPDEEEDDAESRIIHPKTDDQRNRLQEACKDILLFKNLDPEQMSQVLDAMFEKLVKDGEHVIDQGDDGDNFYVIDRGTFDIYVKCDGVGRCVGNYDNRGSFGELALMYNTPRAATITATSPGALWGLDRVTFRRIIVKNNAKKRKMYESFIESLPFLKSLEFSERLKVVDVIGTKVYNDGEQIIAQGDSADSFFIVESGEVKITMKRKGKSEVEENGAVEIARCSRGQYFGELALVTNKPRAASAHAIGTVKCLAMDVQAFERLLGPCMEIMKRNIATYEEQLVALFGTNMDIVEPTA
MsrA inh = bovine MsrA enzyme inhibitors, primary screen, biochemical, absorbance, HTS; purified bovine MsrA, absorbance read-out; 360,000 tested, 0.75% active; Methionine sulfoxide reductase A (Bos taurus); inhibition, % at 15.5 µM;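 further: 0% = vehicle wells with enzyme and 100% = reference inhibitor wells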
bovine MsrA act = bovine MsrA enzyme activators, primary screen, biochemical, absorbance, HTS; Methionine sulfoxide reductase A (Bos taurus); purified bovine MsrA, absorbance read-out; activation, % at 10.6 µM; 360,000 tested, 0.3% active; AID 602163, 2012; in the data active means activation above about 7.5%;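 further: 0% = vehicle and 100% = reference activator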
PKA-R1A act = activators of PKA-R1A holoenzyme, primary screen, biochemical, fluorescence polarization, Cy5-IP20, bovine R1A, mouse PKAc. cAMP-dependent protein kinase type I-alpha regulatory subunit (Bos taurus) + …. PKA-R1A dissociation; scaled: DMSO 0%, 113 µM cGMP 100%. activation, % at 11.4 µM. 340,000 tested, 0.083% active;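 active means percent activation above the mean of all tested compounds plus 3 SD, cut at about 19% in these data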;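 further: higher means more PKAc released from R1A so a rise in polarization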
MsrA conf = bovine MsrA inhibitors, retest, confirmation, biochemical, absorbance, HTS | purified bovine MsrA, absorbance read-out | shares compounds with MsrA inh | 2,300 tested, 41% active | inhibition, % at 15.5 µM;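 further: coupled to thioredoxin reductase with NADPH and selenocystamine and DMSO as substrate; 0% = vehicle only and 100% = full effect of reference inhibitor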
An asterisk follows results filed as active; . = no result given. Unless noted, no stated cut-off is given here; in the data, active means inhibition above about 4.5%; inactive means the rest.

SMILES	PKA-R2B activ	MsrA inh	bovine MsrA act	PKA-R1A act	MsrA conf
O=C(O)c1cccc(NS(=O)(=O)c2ccc3nnn(O)c3c2)c1	-5	0	-5	2	.
CN(C)c1ccc(/C=C(\NC(=O)c2ccccc2)C(=O)NCCN2CCOCC2)cc1	-3	5.3*	-4	1	4
CCOC(=O)C1=C(C)NC2=C(C(=O)CCC2)C1c1cn(Cc2ccc(Cl)cc2Cl)nc1-c1ccccc1 (centres undefined)	3	4.7*	1	-4	3
Cc1ccc(NS(=O)(=O)c2cc(-c3n[nH]c(=O)c4ccccc34)ccc2C)cc1	-10	5.2*	-1	2	5.0*
CC(C)C[C@H](NC(=O)c1nccs1)C(=O)N1CCC[C@H]1C(=O)NCc1ccccc1	.	0	.	.	.
Cc1ccc(OCC(=O)N(Cc2ccc(N(C)C)cc2)C2CCS(=O)(=O)C2)cc1 (centres undefined)	-4	0	-3	-6	.
O=C(NCc1ccco1)c1cc2cc3ccc(Cl)cc3nc2o1	7	0	-3	-4	.
CN(C)c1ccc(-c2nc3ccccc3c(=O)[nH]2)cc1	2	6.0*	-14	4	4
O=C(O)c1ccc(/C=N/NC(=S)NCCN2CCOCC2)cc1	-1	6.1*	-12	-17	2
COc1ccccc1N/C=C/C(=C(C#N)C#N)N(C)C	-6	5.5*	-4	-7	3
CS(=O)(=O)Nc1ccc(C(=O)NCCSCc2ccccc2)cc1	-3	2	2	9	.
Cn1c(SCC(=O)Nc2ccccc2Cl)nnc1C1CC1	-4	0	-4	4	.
C[C@@H](NC(=O)c1coc(=O)c(Br)c1)c1ccccc1	0	4.8*	-3	11	4.8*
COc1cccc(NC(=O)N2CCCC2C(=O)NCc2ccco2)c1 (centres undefined)	5	1	-6	2	.
CC(=NNS(=O)(=O)c1ccc([N+](=O)[O-])cc1)c1ccc(C)cc1	-7	0	-3	-6	.
Cc1[nH]c(C(=O)N/N=C/c2ccc(C(=O)O)cc2)c(C)c1C(=O)N/N=C/c1ccc(C(=O)O)cc1	-9	9.9*	-16	-15	9.4*
CCOC(=O)c1cnc2c(ccc3ccccc32)c1Cl	4	-1	-5	0	.
Cc1ccc(C(=O)NC(=S)Nc2ccc(N3CCOCC3)cc2)c(C)c1	-8	1	-3	-8	.
O=C(C1=C(c2ccccc2)C(=O)c2ccccc2C1=O)c1ccccc1	-8	72*	-1	11	59*
CC(C)N(C(=O)Cn1cc(S(=O)(=O)CC(=O)Nc2ccccc2)c2ccccc21)C(C)C	-4	-1	-2	-10	.
COc1ccc(CC(=O)N2CCN(c3ccc(C4=NNC(=O)CC4C)cc3)CC2)cc1 (centres undefined)	-1	4.8*	-3	-7	2
Cc1sc(NC(=O)/C=C/c2ccc3c(c2)OCO3)nc1-c1ccccc1	-7	0	0	2	.
COC(=O)[C@]12C[C@H](CC(=O)N3CCN(C(=O)C4CC4)CC3)C(=O)N(Cc3ccccc3)C1=C[C@H](C(C)C)O[C@@H]2C1CC1	.	0	.	.	.
COc1ccc2cc3cc(C(=O)NCc4ccccn4)oc3nc2c1	0	8.0*	-5	-8	5.6*
O=c1oc2c(-c3ccc([N+](=O)[O-])cc3)cc(O)cc2s1	-14	7.5*	2	3	0
SMILES	PKA-R2B activ	MsrA inh	bovine MsrA act	PKA-R1A act	MsrA conf
Cc1ccc(N=Cc2ccc(N(C)C)cc2)cc1	7	6.5*	-5	8	4
Cn1ccnc1Sc1cc(NCCCO)c([N+](=O)[O-])c2nonc12	-8	5.7*	-10	-14	2
C=CCN1C(=O)C(CC(=O)O)S/C1=N/N=C/c1ccc(N(CC)CC)cc1 (centres undefined)	-8	5.0*	-3	-2	3
O=c1c(-c2ccccc2)coc2c(CN3CCCC3)c(O)ccc12	-9	5.5*	-5	-5	2
CCCNC1=C(N(C(C)=O)c2cccc(F)c2)C(=O)c2ccccc2C1=O	2	22*	-9	-4	5.0*
CN(C)C(=O)c1nc2ccc(Cl)cn2c1CNCc1ccccc1OC(F)(F)F	-8	1	0	4	.
COC(=O)C1=C(C)N(Cc2ccc(Cl)cc2)C(=S)NC1c1ccc(Br)cc1 (centres undefined)	.	2	.	.	.
Cc1ccc2ccccc2c1C(O)c1ncc(-c2cccc(F)c2)[nH]1 (centres undefined)	.	-2	-3	.	.
Cc1cc(C)c(S(=O)(=O)/N=C2\C=C(Nc3ccc(C(=O)O)cc3)C(=O)c3ccccc32)c(C)c1	-13	19*	-1	3	21*
C[C@H](O)[C@@H]1CN2CCc3c([nH]c4ccccc34)[C@@H]2C[C@@H]1N(C)CC1CCCCC1	.	-1	.	.	.
CCCc1c(C)nn(C(=O)/C(C#N)=N/Nc2ccccc2[N+](=O)[O-])c1C	7	10*	-10	2	6.9*
CCOC(=O)c1cc2ccc(OC(=O)c3ccco3)cc2oc1=O	-7	2	1	-13	.
COc1ccccc1CCn1cnc(-c2ccccc2OC)c1CC(C)C	.	0	.	.	.
Cn1cnc([N+](=O)[O-])c1Sc1nc(N)nc2c1ncn2C1OC(CO)C(O)C1O (centres undefined)	-4	4	-3	3	.
CCOc1ccc(N(C)S(=O)(=O)c2cc(-c3cc(C)no3)ccc2C(C)C)cc1	-8	11*	-11	6	12*
O=c1[nH]c(/C=C/c2ccc([N+](=O)[O-])cc2)c([N+](=O)[O-])c(=O)[nH]1	-9	5.4*	-6	-1	5.6*
CCc1c(C)c2cc(Cl)c(O)c(CN(C)C)c2oc1=O	1	4	-15	-8	.
COc1ccc(NC(=O)CN(C)C(=O)/C=C/c2cn(-c3ccccc3)nc2-c2ccc(C)cc2)cc1	-6	4.9*	-4	-6	3
O=C(N/N=C\C=C\c1ccc2c(c1)OCO2)C1COc2ccccc2O1 (centres undefined)	-12	4.8*	-11	-9	3
COc1ccc2cc3cc(C(=O)NCC4CCCO4)oc3nc2c1 (centres undefined)	-13	6.2*	-5	1	4
CN(/N=C/c1cc(Br)cc(Br)c1O)c1cccc(C(F)(F)F)n1	-3	5.8*	-3	-14	0
CSc1ccc(/C=N/NC(=O)c2cccs2)cc1	.	3	-4	.	.
COC(=O)c1cc(S(=O)(=O)NCC2CCN(C(=O)C(=O)c3cc4ccccc4o3)CC2)cs1	.	2	.	.	.
N#C/C(=C(/O)CN1CCOCC1)c1nc2ccccc2s1	-6	4.8*	-14	-10	4
CCN(c1ccc(OC)cc1)S(=O)(=O)c1cc(-c2cc(C)no2)ccc1C(C)C	-1	1	0	-5	.
